Results published in PubChem BioAssay (Tox21).
Results filed as inconclusive are left out. Activity calls are given as the source filed them. Calls follow the shape of the full dose curve.

Experiments:
[1] = target: Acetylcholinesterase (Homo sapiens) (UniProt P22303); assay: Acetylcholinesterase (AChE) small molecule antagonists: colormetric cell-based qHTS assay (AID 1347395); also: nearly all actives have a fitted effect of over 30% in size
Summary of the method: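 Homogeneous whole-cell format. SH-SY5Y cells seeded overnight, dosed with compound (30 min, 37 C, 5% CO2), then given DTNB/acetylthiocholine cocktail for 90 min at 37 C; colorimetric signal.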

[2] = target: Acetylcholinesterase (Homo sapiens) (UniProt P22303); assay: Acetylcholinesterase (AChE) small molecule antagonists: enzyme-based qHTS assay (AID 1347397); conditions: Potency: AChE enzyme activity inhibition; outcome: AChE enzyme activity inhibition; also: nearly all actives have a fitted effect of over 55% in size
Summary of the method: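 Colorimetric DTNB readout of acetylthiocholine hydrolysis, 10 min at room temperature, after 30 min room-temperature exposure of 50 mU/mL recombinant human enzyme to compound; DMSO vehicle control.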

[3] = target: Acetylcholinesterase (Homo sapiens) (UniProt P22303); assay: Acetylcholinesterase (AChE) small molecule antagonists: fluorescence cell-based qHTS assay (AID 1347398); conditions: Potency: AChE activity; outcome: AChE activity; also: nearly all actives have a fitted effect of over 50% in size
Summary of the method: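 Cellular AChE activity read as thiocholine from acetylthiocholine hydrolysis, detected by Thiolite Green fluorescence at 490/520 nm after 40 min at room temperature. Compounds were pre-incubated 30 min at 37 C on adherent SH-SY5Y cells.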

[4] = target: Acetylcholinesterase (Homo sapiens) (UniProt P22303); assay: Acetylcholinesterase (AChE) small molecule antagonists: enzyme-based qHTS assay with human liver microsomes (AID 1347399); conditions: Potency: qHTS inhibition; outcome: qHTS inhibition; also: nearly all actives have a fitted effect of over 60% in size
Summary of the method: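 Recombinant human AChE (50 mU/mL in the enzyme mix) and human liver microsomes (0.25 mg/mL final) were preincubated with compound and NADPH (0.25 mg/mL final) for 30 min at 37 C. Acetylthiocholine/DTNB was then added; thiocholine was read colorimetrically after 10 min at room temperature.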
% is scaled to controls: 0 for no effect and ±100 for the full control effect.

Chain of Acetylcholinesterase (Homo sapiens) (P22303 whole entry, looked up): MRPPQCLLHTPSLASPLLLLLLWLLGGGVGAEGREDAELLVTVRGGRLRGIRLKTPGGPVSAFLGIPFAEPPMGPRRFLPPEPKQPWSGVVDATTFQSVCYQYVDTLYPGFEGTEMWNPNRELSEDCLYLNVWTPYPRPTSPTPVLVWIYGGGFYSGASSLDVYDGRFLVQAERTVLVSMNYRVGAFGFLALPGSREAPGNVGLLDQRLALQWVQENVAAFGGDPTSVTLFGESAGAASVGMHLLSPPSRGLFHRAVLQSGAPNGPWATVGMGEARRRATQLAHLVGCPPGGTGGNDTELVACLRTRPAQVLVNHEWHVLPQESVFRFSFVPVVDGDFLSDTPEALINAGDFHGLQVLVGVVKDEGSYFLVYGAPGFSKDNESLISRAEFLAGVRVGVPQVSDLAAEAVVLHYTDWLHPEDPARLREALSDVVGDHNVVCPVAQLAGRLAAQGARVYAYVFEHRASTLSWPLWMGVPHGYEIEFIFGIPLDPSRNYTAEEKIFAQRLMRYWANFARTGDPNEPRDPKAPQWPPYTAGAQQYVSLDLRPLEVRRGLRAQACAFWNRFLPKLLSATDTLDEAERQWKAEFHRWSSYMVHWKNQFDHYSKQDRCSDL

CC(=O)Nc1nnc(S(N)(=O)=O)s1
inactive: Potency [1] | Potency [2] | Potency [3] | Potency [4]

O=[N+]([O-])c1ccccc1Nc1ccccc1
inactive: Potency [1] | Potency [2] | Potency [3] | Potency [4]

CCc1nc(N)nc(N)c1-c1ccc(Cl)cc1
inactive: Potency [1] | Potency [2] | Potency [3] | Potency [4]

C=CC(=O)OCCCCCCCCCC
inactive: Potency [1] | Potency [2] | Potency [3] | Potency [4]

CC(C(=O)O)c1ccc2c(c1)CC(=O)c1ccccc1S2 (stereo not given)
inactive: Potency [1] | Potency [2] | Potency [3] | Potency [4]

O=C(CCCCCCCCc1cccnc1)N1CCC(C=C(c2ccccc2)c2ccccc2)CC1
inactive: Potency [1] | Potency [2] | Potency [3] | Potency [4]

CCCc1ccc(O)cc1
inactive: Potency [1] | Potency [2] | Potency [3] | Potency [4]

Cc1cc(N)no1
inactive: Potency [1] | Potency [2] | Potency [3] | Potency [4]

Cc1cc(C)c(N=Nc2c(O)c(S(=O)(=O)O)cc3cc(S(=O)(=O)O)ccc23)cc1C
inactive: activity, negative = inhibition [1] 0.116% [at 10.5 µM] | activity change, negative = inhibition [2] 0.136% [at 10.5 µM] | activity change, negative = inhibition [3] -0.662% [at 10.5 µM] | activity change, negative = inhibition [4] 0.432% [at 10.5 µM]

O=C(O)CCCC[P+](c1ccccc1)(c1ccccc1)c1ccccc1
inactive: Potency [1] | Potency [2] | Potency [3] | Potency [4]

COC(=O)Cc1cccc2ccccc12
inactive: Potency [1] | Potency [2] | Potency [3] | Potency [4]

Cc1ncc(CSSCc2cnc(C)c(O)c2CO)c(CO)c1O
inactive: Potency [1] | Potency [2] | Potency [3] | Potency [4]

CN(C)CCN(C)CCN(C)C
inactive: Potency [1] | Potency [2] | Potency [3] | Potency [4]

Cc1ccc(N)c(S(=O)(=O)O)c1
inactive: Potency [1] | Potency [2] | Potency [3] | Potency [4]

CC(C)(C)C(=O)C1C(=O)c2ccccc2C1=O
inactive: Potency [1] | Potency [2] | Potency [3] | Potency [4]

CCCCCCCC/C=C\CCCCCCCC(=O)OC(CO)CO
inactive: Potency [1] | Potency [2] | Potency [3] | Potency [4]

CC(=O)Oc1ccc2c(c1)CC[C@@H]1[C@@H]2CC[C@]2(C)[C@@H](O)CC[C@@H]12
inactive: Potency [1] | Potency [2] | Potency [3] | Potency [4]

OC12N=C(c3ccccc3)SC1Cc1cc(Cl)ccc12 (stereo not given)
inactive: Potency [1] | Potency [2] | Potency [3] | Potency [4]

OCc1ccccc1O
inactive: Potency [1] | Potency [2] | Potency [3] | Potency [4]

S=C1NC=NC2N=CNC12 (stereo not given)
inactive: Potency [1] | Potency [2] | Potency [3] | Potency [4]

CCCCCCCCCC/C=C/C#N
inactive: Potency [1] | Potency [2] | Potency [3] | Potency [4]

CCCCN(CCCC)c1ccc(C(=O)c2ccccc2C(=O)O)c(O)c1
inactive: Potency [1] | Potency [2] | Potency [3] | Potency [4]

CC(=O)SC[C@@H](C)C(=O)N1CCC[C@H]1C(=O)N[C@@H](Cc1ccccc1)C(=O)O
inactive: Potency [1] | Potency [2] | Potency [3] | Potency [4]

CC(=O)Nc1ccc(C)c(Cl)c1
inactive: Potency [1] | Potency [2] | Potency [3] | Potency [4]

Cc1ccc(C#N)cc1
inactive: Potency [1] | Potency [2] | Potency [3] | Potency [4]

CCCCC(CC)COC(=O)CC#N (stereo not given)
inactive: Potency [1] | Potency [2] | Potency [3] | Potency [4]

C=C(C)C(=O)OCCN(C)C
inactive: Potency [1] | Potency [2] | Potency [3] | Potency [4]

CCCCOC(=O)C(C)OC(=O)CCC (stereo not given)
inactive: Potency [1] | Potency [2] | Potency [3] | Potency [4]

C/C(=C(\CCO)SS/C(CCO)=C(\C)N(C=O)Cc1cnc(C)nc1N)N(C=O)Cc1cnc(C)nc1N
inactive: Potency [1] | Potency [2] | Potency [3] | Potency [4]

CC(=O)CC(C)=O
inactive: Potency [1] | Potency [2] | Potency [3] | Potency [4]
